Laboratory results reported in PubChem BioAssay (NCATS).
Inconclusive results are not listed. A number with no mark means an inactive call. Activity calls are given as the source filed them. The call rests on the fitted dose curve; in most records, active means well fitted inhibition curve with a large enough effect; inconclusive means small, poorly fitted or top-dose-only effect; inactive means no such curve, though single readings can be large or run the other way.

test system: Zika virus NS2B-NS3 protease (linked construct); test: Primary screen NINDS Rhodamine qHTS for Zika virus inhibitors (AID 1347160); conditions: purified NS2B-NS3 protease, Rhodamine110 substrate fluorescence; series mostly up to 33.1 µM; activity change, negative = inhibition: at the top concentration; further: nearly all actives have a fitted effect of over 55% in size
Description: Avindra Nath, Ph.D., National Institute of Neurological Disorders and Stroke (NINDS), Bethesda, MD
Radhakrishnan Padmanabhan, Ph.D., Georgetown University (GU), Washington D.C.
Zika Virus causes congenital defects, including microcephaly and is associated with Guillain-Barre syndrome, eningoencephalitis and myelitis in infected adult. […] Using a target-based approach, we hope to establish a screening paradigm to uncover novel, cell-active NS2B-NS3 protease (Zika Virus) specific inhibitors from NCATS' collection of small molecules using qHTS.
Four assay panel was created to identify potential Zika Virus inhibitors. Namely, (1) GU unlinked NS2B-NS3 AMC tagged protease qHTS, (2) GU unlinked NS2B-NS3 Rhodamine tagged protease qHTS, (3) NINDS linked NS2B-NS3 AMC tagged protease qHTS, (4) NINDS linked NS2B-NS3 Rhodamine tagged protease qHTS. Active compounds were re-acquired and re-screened to confirm inhibition. Inhibitors were further screened against various confirmatory and counterscreens in dose response format.
Early Translation Branch (ETB)
National Center for Advancing Translational Sciences (NCATS), Rockville, MD
National Institute of Health (NIH), Bethesda, Maryland
For the linked assay, Nath lab (NINDS) provided the purified linked NS2B-NS3 protease which is consists of hydrophilic domain of NS2B linked to the NS3 protease domain by a flexible (-[…]-) linker. Control compound aprotinin is obtained from Thermo Scientific (#78432; Waltham, Massachusetts). Rhodamine110 substrate ([N-Cbz]-Nle-Lys-Arg-Arg-Rhod110-Arg-Arg-Lys-Nle-[N-Cbz]) was purchased from either Genscript or Bachem.
1536-well Protease (Rhodamine110 Substrate) Assay:
Briefly, 3 microL of enzyme (25 nM final concentration), in assay buffer (10 mM Tris-HCl pH 8.0 with 0.01% Tween 20) were dispensed into a 1,536-well solid-bottom black plate (Greiner Bio One, Monroe, NC). Twenty-three nL of compounds (final concentration range 7.28 nM to 114 microM) or control Aprotinin (final concentration range 3.47 nM to 114 microM) were transferred via Wako Pin-tool (Wako Automation, Richmond, VA). Samples were incubated (room temperature, protected from light) for 15 minutes followed by a 1 microL Rhodamine110 substrate addition (1.5 microM final concentration). Plates were then immediately read on a ViewLux High-throughput CCD imager (PerkinElmer, Waltham, MA) equipped with FITC fluorescence optics (480(20) nm excitation, 540(25) nm emission), then incubated (room temperature, protected from light) for 15 minutes (~15% conversion). The change in fluorescence intensity over the 15-minute reaction period was normalized against no-inhibitor and no-enzyme controls and the resulting percent inhibition data were fitted to a 4-parameter Hill equation. Aprotinin was used as intraplate control.
On the % scale 0 is the no-effect control and ±100 the full control effect; potency means the concentration at half of the fitted maximal effect.

| SMILES | activity change, negative = inhibition | Potency | outcome |
| --- | --- | --- | --- |
| O=C(/C=C/c1ccc(O)cc1)O[C@H]1[C@H](OC2CCCCC2O)O[C@H](CO)[C@@H](O)[C@@H]1O (stereo not given in full) | -27.2% |  |  |
| C/C=C/C=C/C=C/C(=O)O[C@@H]1[C@@H](OC)C2=C(C(=O)N(C(CCC(=O)O)C(=O)O)C2)[C@@]2(C)CCCC(C)(C)[C@H]12 (stereo not given in full) |  | 7.08 µM (active) |  |
| CC1CCC23COC(=O)C2=CC(O)CC3C1(C)CCc1ccoc1 (stereo not given) | -7.34% |  |  |
| COc1ccnc(CCc2nc3ncccc3[nH]2)c1 | 72.8% [at 57.1 µM] |  |  |
| C/C=C/C=C/C=C/C(=O)O[C@@H]1C=C(CO)[C@](O)(CO)[C@@]2(C)CCCC(C)(C)[C@H]12 | -17% |  |  |
| O=C(C1OC1/C=C/c1ccc2c(c1)OCO2)N1CCCCC1 (stereo not given) | 11.2% [at 57.1 µM] |  |  |
| COC(=O)C1=CO[C@@H](O[C@@H]2O[C@H](CO)[C@@H](O)[C@H](O)[C@H]2O)C2C1CC(O)C2C (stereo not given in full) | 32.3% |  |  |
| COc1ccc(O[C@@H]2O[C@H](CO)[C@@H](O)[C@H](O)[C@H]2O)cc1OC | 31% |  |  |
| COc1c(C)c(OCC=C(C)C)cc2c1COC2=O | -9.88% [at 57.1 µM] |  |  |
| COC(=O)[C@H](O)[C@H]1C(C)(C)[C@H](OC(C)=O)[C@@]2(O)C(=O)[C@]1(C)C1CC[C@]3(C)C(CC(=O)O[C@H]3c3ccoc3)[C@]13O[C@@H]32 (stereo not given in full) | 9.88% |  |  |
| CC1(C)[C@@H]2CC=C(CO[C@@H]3O[C@H](CO[C@@H]4OC[C@H](O)[C@H](O)[C@H]4O)[C@@H](O)[C@H](O)[C@H]3O)[C@H]1C2 | 2.21% |  |  |
| COC(=O)C1=C[C@@H](O)[C@@H](O)[C@H](O[C@@H]2O[C@H](CO)[C@@H](O)[C@H](O)[C@H]2OC(=O)/C=C/c2ccccc2)C1 | 15.9% |  |  |
| CC/C=C\[C@H](O)[C@H](O)C1=C(C)C(=O)[C@]2(O1)C(=O)N[C@@](O)(C(=O)c1ccccc1)[C@@H]2O | 13% |  |  |
| N=C(N)c1ccc2nc(-c3cc(CC(=O)NC(CC(=O)O)C(=O)O)cc(-c4cc(S(N)(=O)=O)ccc4O)c3O)[nH]c2c1 (stereo not given) | -10.2% [at 57.1 µM] |  |  |
| CCCNCCOc1ccc(NC(=O)c2c[nH]c3c2C(=O)CCC3)cc1F |  |  | inactive |
| CC[C@H]1OC(=O)[C@H](C)C(=O)[C@H](C)[C@@H](OC2O[C@H](C)C[C@H](N(C)C)[C@H]2O)[C@@H](C)C[C@@H](C)C(=O)/C=C/[C@]1(C)O (stereo not given in full) |  |  | inactive [at 33.1 µM] |
| C/C=C1/C[N+](C)([O-])C2Cc3c([nH]c4ccccc34)C(=O)CC1C2C(=O)OC (stereo not given) | 12.3% |  |  |
| CC(C)CC[C@@H](O)[C@](C)(O)[C@H]1CC[C@@]2(O)C3=CC(=O)[C@@H]4C[C@@H](O)[C@@H](O)C[C@]4(C)[C@H]3CC[C@]12C | 5.65% [at 57.1 µM] |  |  |
| CC12CC(c3ccoc3)OC(=O)C1CCC1(C)C2CCC(O)C1(C)O (stereo not given) | -0.754% |  |  |
| Cc1occc1C(=O)n1ccnc1 | -4.59% [at 57.1 µM] |  |  |

| SMILES | activity change, negative = inhibition | Potency | outcome |
| --- | --- | --- | --- |
| COc1cc(/C=C/C(=O)OCC2OC(OC3(CO)OC(CO)C(O)C3O)C(O)C(O)C2O)ccc1O (stereo not given) | -14.4% |  |  |
| C/C=C/C=C/C=C/C(=O)N(C)C(C(=O)NC(C)C(=O)N1CCCC1C(N)=O)C(C)C (stereo not given) | 14% |  |  |
| O=C(OCC1=C[C@@H](O)[C@@H]2C=CO[C@@H](O[C@@H]3O[C@H](CO)[C@@H](O)[C@H](O)[C@H]3O)[C@H]12)c1ccc(O)cc1 | -12.2% |  |  |
| CC/C=C/C(O)C(O)C1=C(C)C(=O)C2(O1)C(=O)NC(OC)(C(=O)c1ccccc1)C2O (stereo not given) | -0.101% |  |  |
| CC1(C)C=Cc2c(ccc3c2N=C2C(C)(C)[C@@H]4C[C@]56CCCN5C(=O)[C@@]4(C[C@]23O)NC6=O)O1 | 10.8% |  |  |
| CN(C)C(=O)C(O)C(Cc1ccccc1)NC(=O)c1cc2cc(Cl)ccc2[nH]1 (stereo not given) | 18.8% [at 57.1 µM] |  |  |
| NC1Nc2ccccc2C1(N)CC1NC(=O)C(Cc2ccccc2)NC(=O)C(Cc2ccccc2)NC1=O (stereo not given) | -25.5% |  |  |
| COC1CC(O[C@H]2CC[C@@]3(C)C(=CC[C@]4(O)C3[C@H](O)[C@@H](O)[C@]3(C)[C@@H]([C@H](C)O)CC[C@@]34O)C2)OC(C)C1OC1CC(OC)C(OC2CC(OC)C(OC3OC(C)C(OC4OC(CO)C(O)C(O)C4O)C(OC)C3O)C(C)O2)C(C)O1 (stereo not given in full) |  |  | inactive [at 15.1 µM] |
| COc1cccc(Cn2ncc3c4sc(S(C)=O)cc4n(C)c3c2=O)c1 (stereo not given) | 24% [at 57.1 µM] |  |  |
| CC1(C)CC[C@]2(C(=O)O[C@@H]3O[C@H](CO)[C@@H](O)[C@H](O)[C@H]3O)CC[C@]3(C)C(=CCC4[C@@]5(C)CC[C@H](O[C@@H]6O[C@H](C(=O)O)[C@@H](O[C@@H]7O[C@H](CO)[C@@H](O)[C@H](O)[C@H]7O)[C@H](O)[C@H]6O[C@@H]6O[C@H](CO)[C@@H](O)[C@H](O)[C@H]6O)C(C)(C)C5CC[C@]43C)C2C1 (stereo not given in full) | -2.22% [at 15.1 µM] |  |  |
| C[C@]1(OC(=O)/C=C/c2ccccc2)C[C@@H](O)[C@]2(O)C=CO[C@@H](O[C@@H]3O[C@H](CO)[C@@H](O)[C@H](O)[C@H]3O)[C@@H]21 | -4.42% |  |  |
| CN1CCN(C2=Nc3ccccc3Nc3ccc(O)cc32)CC1 | 30.2% [at 57.1 µM] |  |  |
| O=C(CC1CC(c2ccc(F)cc2F)=NO1)N1CCOCC1 (stereo not given) |  |  | inactive |
| CC1=COC(OC2OC(CO)C(O)C(O)C2O)C2C(CO)CC(OC(=O)/C=C/c3ccc(O)cc3)C12 (stereo not given) | -9.11% |  |  |
| COc1cc(C2OCC3(O)C(c4ccc(O[C@@H]5O[C@H](CO)[C@@H](O)[C@H](O)[C@H]5O)c(OC)c4)OCC23O)ccc1O (stereo not given in full) | -2.78% |  |  |
| COc1cc2c(cc1O)CC(O)(CO)C(CO)C2c1ccc(OC2OC(CO)C(O)C(O)C2O)c(OC)c1 (stereo not given) | -4.9% |  |  |
| CC1(C)CC[C@]2(C(=O)O)[C@H](O)C[C@]3(C)C(=CCC4[C@@]5(C)CC[C@H](O[C@@H]6OC[C@@H](O)[C@H](O)[C@H]6O)[C@@](C)(C(=O)O)C5CC[C@]43C)[C@@H]2C1 (stereo not given in full) | -2.03% [at 15.1 µM] |  |  |
| C/C(=C\C(=O)C(C)C1CCC2C3=C(CCC21C)C1(C)CCC(=O)C(C)(C)C1(O)CC3)C(C)(C)O (stereo not given) |  | 14.1 µM (active) |  |
| CC(C)=CCC/C(C)=C/CO[C@@H]1O[C@H](CO[C@@H]2O[C@@H](CO)[C@H](O)[C@H]2O)[C@@H](O)[C@H](O)[C@H]1O | -1.9% |  |  |
| COc1cc(O)cc2c1C(=O)OC(C)C2 (stereo not given) | 7.32% [at 57.1 µM] |  |  |
